In the supplement of paper PMC7156485:

Tested on: TDF
Test: H1.0 immunofluorescence intensity relative to DMSO (% of DMSO); higher = stronger H1.0 induction, active = 120 or more
Conditions: concentration: 10 µM; 24 h
In short: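 Using 384-well plates with 800 cells per well in RPMI plus 10% FBS, HCC1569 and TDF cells were exposed to compounds at 10 µM, in triplicate, for 24 h at 37 °C. Imaging of six fields per well at ×10 followed H1.0 and DAPI staining. The reported quantity, H1.0 nuclear intensity or cell number, is a median of replicates given as percent of the plate control, and HCC1569 values were smoothed for positional effects.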
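Note: TDF is a line of transformed human dermal fibroblasts of mesenchymal origin.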

H1.0 immunofluorescence intensity, active:
COc1ccc(N2C(=O)CSC2c2cccc(Br)c2)c(OC)c1 (centres undefined) 156

H1.0 immunofluorescence intensity, inactive:
CC(C)(C)NCC(O)COc1cccc2[nH]c(=O)[nH]c12.Cl (racemic) 93.5
C=C1OC(CO)(n2cnc3c(N)ncnc32)C(O)C1O (centres undefined) [Decoyinine] 91.6
O=C(Nc1ccc(S(=O)(=O)Nc2nccs2)cc1)C(c1ccccc1)c1ccccc1 86
COC(=O)N=NC=C1C=[N+]([O-])c2ccccc2N1O [Carbadox] 95.8
CCOC(=O)C(C)(C)Oc1ccc(Cl)cc1 [Clofibrate] 99.5
CC1OC(OC2C(Oc3cc(O)c4c(=O)cc(-c5ccc(O)cc5)oc4c3)OC(CO)C(O)C2O)C(O)C(O)C1O (centres undefined) [Rhoifolin] 88.4
Br.Br.N=C(N)SCCN [2-(2-Aminoethyl)isothiourea dihydrobromide] 96.9
Cc1ccccc1C(=O)c1ccc(Nc2ccc(Br)cc2N)cc1Cl 93
COc1nccc(-c2c(-c3ccc(F)cc3)ncn2C2CCC(O)CC2)n1 (centres undefined) 85.5
COc1cc2c3cc1Oc1cc(ccc1O)CC1c4c(cc(OC)c(O)c4Oc4ccc(cc4)CC3N(C)CC2)CC[N+]1(C)C.Cl.[Cl-] (single isomer, unassigned; (+)) [(+)-Tubocuraraine chloride] 93.2
CC1Cc2ccccc2N1NC(=O)c1ccc(Cl)c(S(N)(=O)=O)c1 (centres undefined) [Indapamide] 88.5
Clc1ccc2c(c1)CCc1cccnc1C2=C1CCNCC1 [Desloratadine] 109
Nc1ncnc2c1C(=O)N(c1ccc(C3CCC(CC(=O)O)CC3)cc1)CCO2 (centres undefined) 99.8
CC(C)=CCC(OC(=O)C=C(C)C)C1=CC(=O)c2c(O)ccc(O)c2C1=O (stereo not drawn) [Shikonin beta,beta-dimethylacrylate] 109
O=C1C=C(CO)OCC1=O [5-hydroxy-2-(hydroxymethyl)-4H-pyran-4-one] 92.9
COc1ccccc1N1CCN(CCCCNC(=O)c2ccc3ccccc3c2)CC1 [N-{4-[4-(2-methoxyphenyl)-1-piperazinyl]butyl}-2-naphthamide] 96.7
O=C(C=Cc1ccc(O)c(O)c1)OCCc1ccccc1 93.1
COc1cc2ncnc(Nc3ccc(OCc4ccccc4)cc3)c2cc1OC [EGFR/ErbB-2 Inhibitor] 103
O=c1cc(N2CCOCC2)oc2c(-c3ccccc3)cccc12 88
COc1cc(CCC(C)=O)ccc1O [Vannilylacetone] 95.6
Cc1cccc(C=Cc2ccccc2)n1 96.7
COc1ccccc1N1CCN(CCCCNS(=O)(=O)c2cccc3c(N(C)C)cccc23)CC1.O=C(O)C=CC(=O)O [Cortexolone maleate] 117
Br.CN1CCc2c(cc(O)c(O)c2Cl)C(c2cccc(Cl)c2)C1 (centres undefined) 91.9
CCCC(CCC)C(=O)[O-].[Na+] [Valproic acid sodium] 95
CC(=O)Oc1ccc(C(c2ccc(OC(C)=O)cc2)c2ccccn2)cc1 [Bisacodyl] 86.4
OCC1OC(n2cnc3c(NC4CCCC4)ncnc32)C(O)C1O (centres undefined) [N6-Cyclopentyladenosine] 93.5
CC(=O)C1CCC2C3CC=C4CC(OS(=O)(=O)[O-])CCC4(C)C3CCC12C.[Na+] (centres undefined) [Pregnenolone sulfate sodium] 95.8
C[N+]1(CCCCC[N+]2(C)CCCC2)CCCC1.O=C([O-])C(O)C(O)C(=O)O.O=C([O-])C(O)C(O)C(=O)O [Pentolinium di[L(+)-tartrate]] 92.6
